Experimental data: PubChem BioAssay (EPA / NIEHS)
The source made the active and inactive calls. The calls were made as follows: active = hit-call score of the fitted dose curve at least 0.9, where 1 is the maximum; inactive = score below 0.9.

Test: BSK_SAg_PBMCCytotoxicity: PBMC Cytotoxicity Assessment in the BioMAP Diversity Plus: SAg Assay (AID 2283093);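 also: fitted both ways against DMSO so a hit may be loss or gain of signal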
Settings: primary human HUVEC with PBMC
Protocol: BSK_SAg is a cell-based, multiplexed-readout assay that uses umbilical vein endothelium and peripheral blood mononuclear cells, a human vascular primary cell co-culture, with measurements taken at 24 hours after chemical dosing in a 96-well plate.BSK_SAg_PBMCCytotoxicity is an assay component measured in the BSK_SAg assay. It measures Alamar blue related to cell death using Alamar Blue Reduction technology.Data from the assay component BSK_SAg_PBMCCytotoxicity was analyzed into 1 assay endpoint. This assay endpoint, BSK_SAg_PBMCCytotoxicity, was analyzed with bidirectional fitting relative to DMSO as the negative control and baseline of activity. Using a type of viability reporter, gain or loss-of-signal activity can be used to understand changes in the viability. Furthermore, this assay endpoint can be referred to as a secondary readout, because this assay has produced multiple assay endpoints where this one serves a viability function. To generalize the intended target to other relatable targets, this assay endpoint is annotated to the cell cycle intended target family, where the subfamily is cytotoxicity.
The levels of cell surface (or secreted, indicated by the prefix "s") biomarker endpoints were measured by ELISA. Overt cytotoxicity to cells in confluent adherent cultures (all systems other than the BT system) was assessed by measuring total protein levels using sulforhodamine B (SRB) staining in parallel cultures at the time of biomarker measurements, indicated as SRB endpoints. For proliferation assays for adherent cell types, individual cell types are cultured at sub-confluence and relative cell numbers quantified by SRB staining at time points optimized for each system (48 h: 3C and CASM3C systems; 72 h: BT and HDF3CGF systems; 96 h: SAg system). SRB was performed by staining cells with 0.1% SRB after fixation with 10% TCA and reading wells at 560 nm.Viability and proliferation of PBMC (T cells) was quantified by Alamar Blue reduction for the SAg and BT systems. For PBMC viability (referred to as PBMC Cytotoxicity within the assay endpoint names), cells were plated (75,000/well in a 96-well plate) and then chemical samples added for 1 h before addition of activators, SEB and TSST-1 (20 ng/mL final concentration each). Cells were incubated for 90 h. Then, Alamar Blue (20 uL/well) (Invitrogen, Cat DAL1100) was added for 6 h, and the plates were read with a fluorescence microplate reader at 546/580 nm (excitation/emission). For PBMC proliferation, cells were plated and activated as above but incubated for only 16 h prior to addition of Alamar Blue. Plates were read after 6 h.

Structure (SMILES) | outcome | AC50
Cc1nccn1-c1ccc(Sc2cccc(C3(C(N)=O)CCOCC3)c2)cc1 | inactive | 
OCc1ccccc1 | inactive | 
OCCC(F)(F)C(F)(F)C(F)(F)C(F)(F)F | inactive | 
O=C(NO)C1(NS(=O)(=O)c2ccc(Oc3ccc(F)cc3)cc2)CCOCC1 | inactive | 
OC[C@H]1O[C@@](CO)(O[C@H]2O[C@H](CO)[C@@H](O)[C@H](O)[C@H]2O)[C@@H](O)[C@@H]1O | inactive | 
Nc1ccn([C@@H]2O[C@H](CO)[C@@H](O)[C@@H]2O)c(=O)n1 |  | 12 µM (active)
S=P(N1CC1)(N1CC1)N1CC1 | inactive | 
NC(=O)N(O)[C@@H]1COc2cc(OCc3ccccc3)ccc21 | inactive | 
NC(=O)N1c2ccccc2C=Cc2ccccc21 | inactive | 
O=S1(=O)CCCO1 | inactive | 
COc1cc(C(C)C)c2c(c1)S(=O)(=O)N(COc1cc(=O)n3cccc(OCCN4CCCCC4)c3n1)C2=O | inactive | 
CCCCCOC(C)=O |  | 30.3 µM (active)
O=c1[nH]cnc2c1ncn2[C@H]1CC[C@@H](CO)O1 | inactive | 
Cn1cc[nH]c1=S | inactive | 
CCCCCCCCCCCCCCO |  | 30.3 µM (active)
c1ccc2c(c1)-c1cccc3c1c-2cc1ccccc13 | inactive | 
C[C@]12C=CC(=O)C=C1CC[C@H]1[C@@H]3C[C@@H](O)[C@](O)(C(=O)CO)[C@@]3(C)C[C@H](O)[C@@]12F | inactive | 
CC(C)CCCCCCOC(=O)C1CCCCC1C(=O)OCCCCCCC(C)C (stereo not given) |  | 3.51 µM (active)
O=C(O)c1ccc2c(c1)nc(C(=O)NC1CCN(C3CC3)CC1)n2Cc1cc(-c2ccc(Cl)s2)on1 | inactive | 
CNC(C)=O | inactive | 

Structure (SMILES) | outcome | AC50
CCCCCCCCCCCCCCCCOS(=O)(=O)O | inactive | 
CCCCCCOC(=O)CC(CC(=O)OCCCCCC)(OC(=O)CCC)C(=O)OCCCCCC |  | 4.11 µM (active)
O=C(Cl)C(F)(F)C(F)(F)C(F)(F)C(=O)Cl | inactive | 
OCc1c[nH]c2ccccc12 | inactive | 
CCCOc1ccc(S(=O)(=O)N2CCN(CC)CC2)cc1-c1nc2c(CC)n(Cc3ccccn3)nc2c(=O)[nH]1 | inactive | 
NC(N)=O | inactive | 
CC[C@H](C)C(=O)O[C@H]1C[C@H](O)C=C2C=C[C@H](C)[C@H](CC[C@@H](O)C[C@@H](O)CC(=O)O)[C@H]21 | inactive | 
O=C1CN(N=Cc2ccc([N+](=O)[O-])o2)C(=O)N1 | inactive | 
FC(F)C(F)(F)COCC1CO1 (stereo not given) | inactive | 
C=CN1CCCC1=O | inactive | 
O=C(O)c1cccc(C[C@@H]2COc3ccc(OCc4nc5cc(F)ccc5s4)cc3[C@@H]2O)c1 | inactive | 
C[Si](C)(C)C(F)(F)C(F)(F)C(F)(F)F | inactive | 
OCCNCCO | inactive | 
C=CCc1cc(S(=O)(=O)c2ccc(O)c(CC=C)c2)ccc1O |  | 36.8 µM (active)
CCCCC(CC)C(=O)OCCOCCOCCOC(=O)C(CC)CCCC (stereo not given) | inactive | 
FC(F)(F)COC(OCC(F)(F)F)OCC(F)(F)F | inactive | 
COc1cc2c(c(OC)c1OC)-c1ccc(OC)c(=O)cc1[C@@H](NC(C)=O)CC2 | inactive | 
OC(CCl)CCl | inactive | 
CCCCCCCCCC | inactive | 
CCc1cccc(CC)c1N | inactive | 
